Data as given in PubChem BioAssay (NCATS).
Inconclusive results are not listed. Where a call stands in place of a potency, no number is given. Activity calls are given as the source filed them. The call rests on the fitted dose curve.

Columns and labels:
[1] = Primary qHTS for inhibitors of SARS-S pseudo-typed particle cell entry (AID 1479145); further: nearly all actives have a fitted effect of over 45% in size
[2] = Primary qHTS for Huh7 cytotoxicity: counterscreen for inhibitors of MERS-S pseudotyped particle cell entry (AID 1479147)
[3] = Primary qHTS for inhibitors of MERS-S pseudo-typed particle cell entry (AID 1479149); further: nearly all actives have a fitted effect of over 60% in size
[4] = Primary qHTS for Vero E6 cytotoxicity: counterscreen for inhibitors of SARS-S pseudo-typed particle cell entry (AID 1479150)
Potency means the concentration at half of the fitted maximal effect.

Compound | Potency [1] | Potency [2] | Potency [3] | Potency [4]
CCOC(=O)c1ccc(NC(=O)CN2CCCCC2)cc1 | inactive | inactive | inactive | inactive
CC1(C)[C@@H](OC(=O)CCC(=O)O)CC[C@]2(C)[C@H]3C(=O)C=C4[C@@H]5C[C@@](C)(C(=O)O)CC[C@]5(C)CC[C@@]4(C)[C@]3(C)CC[C@@H]12 | inactive | inactive | inactive | inactive
COCCc1ccc(OCC(O)CNC(C)C)cc1 (configuration not stated) | inactive | inactive | inactive | inactive
CC(C)Cc1ccc(C(C)C(=O)OCc2ccccn2)cc1 (configuration not stated) | inactive | inactive | inactive | inactive
N[C@H](C(=O)O)[C@@H](O)c1ccc(O)c(O)c1 | inactive | inactive | inactive | inactive
C[C@H]1NCc2cc(-c3ccc4c(=O)c(C(=O)O)cn(C5CC5)c4c3OC(F)F)ccc21 | inactive | inactive | inactive | inactive
C[C@]12CC[C@@H]3c4ccc(O)cc4CC[C@H]3[C@@H]1CC[C@@H]2OC(=O)CCC1CCCC1 | inactive | inactive | inactive | inactive
CC1(C)S[C@@H]2[C@H](N=CN3CCCCCC3)C(=O)N2[C@H]1C(=O)O | inactive | inactive | inactive | inactive
C[C@]12CCC(=O)C=C1CC[C@@H]1[C@@H]2[C@@H](O)C[C@@]2(C)[C@H]1CC[C@]2(O)C(=O)CO | inactive | inactive | inactive | inactive
C[C@@H](O)[C@H](N)C(=O)O | inactive | inactive | inactive | inactive
NC(CSCC(=O)O)C(=O)O (configuration not stated) | inactive | inactive | inactive | inactive
Nc1nc2ncc(CNc3ccc(C(=O)N[C@@H](CCC(=O)O)C(=O)O)cc3)nc2c(=O)[nH]1 | inactive | inactive | inactive | inactive
O=C(CCCCCCCCC#CI)Oc1ccccc1 | inactive | inactive | inactive | inactive
CN(C)C(=S)SC(=S)N(C)C | 1.41 µM (active) | 3.16 µM (active) | 1 µM (active) | 2.82 µM (active)
CN(C)CCn1nnnc1SCC1=C(C(=O)O)N2C(=O)[C@@H](NC(=O)Cc3csc(N)n3)[C@H]2SC1 | inactive | inactive | inactive | inactive
CC(C(=O)O)c1ccc(CC2CCCC2=O)cc1 (configuration not stated) | inactive | inactive | inactive | inactive
O=C(OCC(COC(=O)c1cccnc1)(COC(=O)c1cccnc1)COC(=O)c1cccnc1)c1cccnc1 | inactive | inactive | inactive | inactive
NCCNC(=O)c1ccc(Cl)cn1 | inactive | inactive | inactive | inactive
CCC(=O)O[C@]1(C(=O)CCl)[C@@H](C)C[C@H]2[C@@H]3CCC4=CC(=O)C=C[C@]4(C)[C@@]3(F)[C@@H](O)C[C@@]21C | inactive | inactive | inactive | inactive
COc1nc(C)nc(Cl)c1NC1=NCCN1 | inactive | inactive | inactive | inactive
CCOC(=O)c1c(N)sc2c1CCN(Cc1ccccc1)C2 | inactive | inactive | inactive | inactive
Nc1ccc(S(=O)(=O)Nc2nccs2)cc1 | inactive | inactive | inactive | inactive
Oc1cc(O)c2c(c1)O[C@H](c1ccc(O)c(O)c1)[C@H](O)C2 | inactive | inactive | inactive | inactive
